GSTO1 inh: counter-screen for RBBP9 inhibitors: inhibitors of human GSTO1; 300,000 compounds, 1.1% hits; P78417; inhibition, % at 5.96 µM; recombinant GSTO1, activity-based probe fluorescence polarization;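 active means inhibition above the campaign mean inhibition plus 3 SD, cut at about 35% in these data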;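 further: 0% = GSTO1-1 with DMSO and 100% = wells lacking GSTO1-1 enzyme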
Target sequence (P78417 whole entry, looked up): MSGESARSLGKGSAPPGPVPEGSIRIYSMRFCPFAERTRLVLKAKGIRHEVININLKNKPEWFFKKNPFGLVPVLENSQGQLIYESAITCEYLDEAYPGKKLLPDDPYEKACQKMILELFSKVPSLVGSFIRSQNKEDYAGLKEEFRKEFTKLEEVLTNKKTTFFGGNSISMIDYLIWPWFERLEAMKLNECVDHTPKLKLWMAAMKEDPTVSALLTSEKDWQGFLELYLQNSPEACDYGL
LYPLA1 counter: counter-screen for PME1 inhibitors: inhibitors of human LYPLA1; O75608; recombinant LYPLA1, FP-Rh probe fluorescence polarization; inhibition, % at 5.9 µM; 320,000 compounds, 0.16% hits;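 active means inhibition above the mean of all tested compounds plus 3 SD, set per campaign, cut at about 14% in these data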;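 further: inhibitors block serine hydrolase probe labeling of LYPLA1 so polarization falls; 0% = enzyme with DMSO and 100% = wells lacking LYPLA1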
Target sequence (O75608 whole entry, looked up): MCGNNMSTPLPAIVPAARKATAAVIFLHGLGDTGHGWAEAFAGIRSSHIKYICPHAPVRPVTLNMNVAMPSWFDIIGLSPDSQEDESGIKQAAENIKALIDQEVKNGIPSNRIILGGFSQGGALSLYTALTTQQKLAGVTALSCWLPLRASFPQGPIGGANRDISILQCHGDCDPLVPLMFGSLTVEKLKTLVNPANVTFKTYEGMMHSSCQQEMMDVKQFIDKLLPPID
PME-1 inh: PME-1 (human) inhibition | Q9Y570 | recombinant PME-1, FP-Rh probe fluorescence polarization | inhibition, % at 5.9 µM | 320,000 compounds, 0.53% hits | AID 2130;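 active means inhibition above the campaign mean of all compounds plus 3 SD, cut at about 26% in these data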;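 further: competitive labeling of PME-1 active site by serine hydrolase directed probe; 0% = PME-1 with DMSO and 100% = wells lacking PME-1 enzyme; inhibitors block probe labeling so polarization falls and inhibition rises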
LYPLA2 counter: counter-screen for PME1 inhibitors: inhibitors of human LYPLA2. AID 2177. inhibition, % at 5.9 µM. O95372. 320,000 compounds, 0.38% hits. recombinant LYPLA2, FP-Rh probe fluorescence polarization;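 active means inhibition above the screen-wide mean plus 3 SD, limit set per campaign, cut at about 26% in these data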;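 further: 0% = LYPLA2 with DMSO and 100% = wells lacking LYPLA2 enzyme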
Target sequence (O95372 whole entry, looked up): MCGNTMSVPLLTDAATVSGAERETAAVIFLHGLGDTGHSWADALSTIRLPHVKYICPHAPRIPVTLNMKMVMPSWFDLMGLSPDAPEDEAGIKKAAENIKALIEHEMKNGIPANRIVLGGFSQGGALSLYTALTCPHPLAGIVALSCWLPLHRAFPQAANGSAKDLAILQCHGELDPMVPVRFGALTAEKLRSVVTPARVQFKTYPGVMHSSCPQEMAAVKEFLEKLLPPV
PAD4 FP inh: inhibitors of human PAD4. Q9UM07. recombinant PAD4, RCA probe fluorescence polarization. 330,000 compounds, 0.41% hits. inhibition, % at 6.36 µM;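 active means percent inhibition above a cutoff equal to the mean of all tested compounds plus 3 SD, cut at about 15% in these data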;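 further: 0% = PAD4 with RCA probe and DMSO and 100% = probe without PAD4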
Fam108B inh: blocks mouse Fam108B hydrolase in RBBP9 counter-screen; recombinant Fam108B, FP-Rh probe fluorescence polarization; inhibition, % at 9.51 µM; 300,000 compounds, 0.33% hits; AID 1947;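 active means inhibition above the screen mean inhibition plus 3 SD, computed separately per campaign, cut at about 18% in these data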;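 further: inhibitors lower polarization as less probe binds the enzyme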
LYPLA2 confirm: counter-screen for PME1 inhibitors: confirmation of human LYPLA2 inhibitors; inhibition, % at 5.9 µM; shares compounds with LYPLA2 counter; recombinant LYPLA2, FP-Rh probe fluorescence polarization; 1,100 compounds, 72% hits;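 active means mean inhibition across replicates above the hit cutoff set in the primary screen, cut at about 26% in these data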;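 further: blocked labeling of the enzyme by serine hydrolase FP-Rh probe lowers polarization; 0% = enzyme with DMSO and 100% = wells lacking LYPLA2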
* marks the source's active call; other numbers are inactive results; · = not tested or not shown. Shown are actives, neighbours in structure and some others; about 1.8% of the full set was active somewhere.

SMILES | GSTO1 inh | LYPLA1 counter | PME-1 inh | LYPLA2 counter | PAD4 FP inh | Fam108B inh | LYPLA2 confirm
CC(=O)c1ccc(N2CCN(C(=O)CCCc3nc4ccccc4s3)CC2)cc1 | -0.3 | 6.0 | 5.0 | 41.7* | 2.9 | -1.0 | 43.7*
O=C(NCc1ccco1)c1ccc(COCC(F)(F)F)cc1 | -1.9 | -5.6 | -4.5 | -2.5 | -6.1 | -5.4 | ·
COc1cc(NS(=O)(=O)c2ccc(Nc3nc(-c4ccccc4)cs3)cc2)nc(OC)n1 | 9.7 | 9.0 | -2.3 | 4.9 | 3.4 | 14.4 | ·
COc1ccc(N2CCN(C(=O)CN(C)S(=O)(=O)c3cccs3)CC2)cc1 | 0.8 | 4.5 | -7.9 | 28.5* | -1.4 | 0.0 | 36.2*
O=C1NC(Cc2ccccc2)c2nc3cc(Cl)ccc3c(=O)n2-c2ccccc21 (stereo unspecified) | · | · | · | · | 0.5 | · | ·
Cc1cccc(Cl)c1OCCCN1CCOCC1 | 5.0 | 1.3 | -6.9 | -2.1 | -1.1 | -3.9 | ·
O=C(O)c1cccc(CN2C(=O)SC(Nc3cccc4ccccc34)C2=O)c1 (stereo unspecified) | 1.6 | -0.7 | 0.8 | -1.6 | -0.4 | 2.3 | ·
CC(C)N1CCc2c(sc(NC(=O)c3ccc(C(=O)c4ccccc4)cc3)c2C(N)=O)C1 | -107.2 | -4.9 | -1.8 | 26.0* | -2.5 | 3.2 | 31.4*
O=C(COc1cc2oc(=O)cc(-c3ccccc3)c2cc1Cl)NCC1CCC(C(=O)O)CC1 (stereo unspecified) | -11.1 | -0.6 | 6.5 | 42.4* | 0.4 | -0.7 | 36.9*
CC(=O)c1ccc(N2CCN(c3ccc(S(=O)(=O)NCCCN(C)C)cc3[N+](=O)[O-])CC2)cc1 | -1.3 | 9.8 | -5.4 | 26.2* | -2.6 | -3.4 | 19.1
O=C(Nn1cnnc1)c1ccc(OC(F)(F)C(F)C(F)(F)F)cc1 (stereo unspecified) | -0.2 | -3.1 | -7.6 | -5.9 | 0.1 | -4.2 | ·
Cc1ccc(N2C(=O)c3ccc(C(=O)N4CCN(Cc5ccccc5)CC4)cc3C2=O)cc1 | 5.8 | 1.5 | 2.4 | 32.6* | -1.5 | 1.1 | 27.1*
O=[N+]([O-])c1cccnc1SCc1ccccc1 | -2.7 | 1.1 | 5.9 | 37.7* | -3.5 | 3.8 | 48.7*
O=C(O)c1ccc(Cl)c(NC(=S)NC(=O)c2cccc(COc3ccccc3)c2)c1 | -9.8 | -8.9 | -5.1 | 9.8 | -4.8 | -16.0 | ·
O=C(Nc1cccs1)Nc1c(F)c(F)c(F)c(F)c1F | 5.9 | 4.3 | 7.2 | 29.3* | -1.5 | -0.1 | 30.4*
O=C(CCc1nnc(-c2ccsc2)o1)N1CCCCC1CCn1ccnc1 (stereo unspecified) | 3.4 | -2.1 | 0.7 | 2.1 | -4.0 | -2.5 | ·
CC(=O)c1ccc(N2CCN(c3ccc(S(=O)(=O)NCCN(C)C)cc3[N+](=O)[O-])CC2)cc1 | 5.0 | 4.3 | 2.3 | 28.1* | -0.4 | 3.2 | 31.2*
COc1cccc(CNCCO)c1OCc1ccc(Cl)cc1 | 9.1 | -4.0 | 0.9 | -0.8 | 1.9 | 1.5 | ·
COc1ccccc1NC(=O)CSc1nc2nccnc2c(=O)n1Cc1cccs1 | 10.9 | -2.8 | 10.9 | 26.9* | 5.2 | 3.5 | -3.7
Cc1ccc(C(=O)N2CCN(c3ccc(NC(=O)c4cccnc4)cc3)CC2)cc1 | 5.4 | 0.3 | -7.6 | 17.3 | -0.1 | 4.3 | ·
CCCC(=O)Nc1ccc(C(=O)COC(=O)C2CC2C)cc1 (stereo unspecified) | · | -0.1 | -2.6 | 28.7* | -2.8 | · | 28.1*
COc1ccccc1OCC(=O)NNc1c2ccccc2nc2ccccc12 | 8.8 | -1.6 | 10.3 | 5.3 | 1.8 | 3.0 | ·
CCCCCCC(=O)N=Nc1c(O)[nH]c2ccc([N+](=O)[O-])cc12 | 4.1 | 2.2 | -3.9 | 7.2 | -2.0 | -0.1 | ·
O=C(c1cc(-c2ccc3c(c2)OCO3)on1)N1CCN(c2ccccc2)CC1 | 11.3 | 6.5 | 5.2 | 27.5* | 4.9 | 0.7 | 15.6
COCCCNC(=O)c1sc2ncn(CC(=O)Nc3ccc(C)c(Cl)c3)c(=O)c2c1C | -1.5 | -10.8 | -4.8 | 41.6* | -1.0 | -2.6 | 35.4*
SMILES | GSTO1 inh | LYPLA1 counter | PME-1 inh | LYPLA2 counter | PAD4 FP inh | Fam108B inh | LYPLA2 confirm
COc1cccc(/C=N/NC(=O)c2ccncc2)c1OC(=O)c1ccc(Br)cc1 | 1.4 | -16.9 | -6.3 | -9.6 | 1.1 | 0.6 | ·
O=C(O)CN1C(=O)/C(=C\c2cc(Br)ccc2OCc2ccc(F)cc2)SC1=S | -8.8 | -3.6 | 7.5 | 41.4* | -4.2 | -1.1 | 43.6*
O=C(c1ccc(CNc2c(N3CCOCC3)c(=O)c2=O)cc1)N1CC=C(c2ccccc2)CC1 | 0.8 | 6.3 | 6.0 | 44.2* | -3.8 | -0.3 | 40.6*
COC(=O)c1ccc(CNC(=O)c2cc(COc3cncc(Cl)c3)on2)cc1 | 4.8 | 0.9 | 7.2 | 34.9* | -4.3 | 0.8 | 35.2*
O=C(NNC(=O)c1cc2ccccc2[nH]1)OCc1ccccc1 | · | · | · | · | -1.7 | · | ·
COc1ccc(N2CCN(C(=O)c3ccc(S(=O)(=O)NCc4ccco4)cc3)CC2)cc1 | · | -4.0 | -0.2 | 31.9* | 2.4 | · | 38.3*
O=[N+]([O-])c1ccc(Oc2cccc(F)c2)c2ccncc12 | 12.2 | 5.6 | 5.2 | 43.1* | -9.5 | -1.3 | 43.5*
C=CCN1C=C2C(=O)C(C)(OC(=O)C3CCCC3)C(=O)C(c3ccccc3)=C2C=C1CCCC(=O)OC (stereo unspecified) | 26.7 | 1.7 | -1.7 | -1.7 | -16.6 | 0.3 | ·
CC(C)CN(C(=O)CN(C)C(=O)c1ccco1)c1c(N)n(CC(C)C)c(=O)[nH]c1=O | 6.1 | -0.7 | -6.9 | 0.8 | -0.1 | 2.9 | ·
CC(C)CN(C(=O)CSc1nc2ccccc2o1)c1c(N)n(Cc2ccccc2)c(=O)[nH]c1=O | · | -3.3 | 2.8 | -1.2 | -6.0 | · | ·
CCOC(=O)C1=C(C)N(c2ccccc2)C(=O)/C1=C\c1ccco1 | 9.2 | -1.4 | 3.6 | 4.5 | -2.9 | 2.7 | ·
CCOC(=O)/C=C/C(=O)NNC(=O)c1ccccc1Cl | 1.1 | -2.1 | 3.2 | -4.5 | 1.0 | 0.3 | ·
O=C(c1ccc(Cn2c(=O)[nH]c3ccccc3c2=O)cc1)N1CCN(c2ccccc2)CC1 | 1.5 | 7.7 | -4.0 | 34.9* | -4.0 | -2.0 | 27.9*
CCOC(=O)N1CCN(S(=O)(=O)c2ccc(F)c(C(=O)Nc3cccc(Cl)c3C)c2)CC1 | -3.5 | 2.5 | 5.5 | 40.5* | 2.1 | -3.2 | 41.2*
Cc1ccc(NCc2ccc(C)s2)cc1 | -5.6 | 2.5 | 3.8 | 0.0 | -2.5 | 3.6 | ·
COC(=O)CNC(=O)c1sc2ncn(CC(=O)Nc3ccc(C)c(Cl)c3)c(=O)c2c1C | -1.6 | -9.4 | -4.7 | 39.5* | -0.4 | -1.3 | 46.1*
Cc1ccc(NC(=O)COC(=O)c2c(C)nn(-c3ccccc3)c2C)cc1 | · | -2.7 | -8.0 | 3.7 | 1.4 | · | ·
O=C(c1ccc(F)cc1)C1CCN(CCn2c(=O)[nH]c3ccccc3c2=O)CC1 | 3.5 | 8.4 | 0.3 | 33.3* | -2.3 | 4.4 | 36.1*
